# Compound activity: PubChem, National Center for Advancing Translational Sciences (NCATS)
# Only some compounds are listed: those with a hit (about 12% of all), similar ones and a draw of the others.
# Sfp inh: qHTS Assay for Inhibitors of Bacillus subtilis Sfp phosphopantetheinyl transferase (PPTase) | 4'-phosphopantetheinyl transferase ffp (Bacillus subtilis), Q9F4F7 | Biochemical Sfp PPTase activity, qHTS | Potency, µM, without a hit: largest response in the series, negative = inhibition, most hits filed as inhibitors | 310,000 tested, 3.5% active;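 further: the enzyme is Sfp with the accession as filed and its product quenches rhodamine fluorescence; 0% = enzyme reaction without inhibitor and -100% = no enzyme wells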
#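 Compounds were incubated with enzyme (final 15 nM) for 15 min at room temperature before substrate addition started the reaction. Fluorescence at 525 nm excitation, 598 nm emission was recorded immediately and after 30 minutes.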
# TDP1 inh: qHTS Assay for Inhibitors of Tyrosyl-DNA Phosphodiesterase (TDP1); Tyrosyl-DNA phosphodiesterase 1 (Homo sapiens), Q9NUW8; recombinant TDP1, AlphaScreen DNA substrate cleavage; Potency, µM (doses to about 130 µM), for inactives: top-dose activity change, negative = inhibition, hits mostly inhibitors; 350,000 tested, 0.28% active; AID 485290, 2010; further: on the % scale 0 is the no-effect control and ±100 the full control effect; nearly all actives have a fitted effect of over 40% in size
#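 Recombinant E. coli-expressed Tdp1 (1 nM) preincubated with compound 15 min at RT, then 5'-biotin/3'-phosphotyrosine-FITC DNA substrate (15 nM) added for 5 min. AlphaScreen beads (10 ug/ml) added, 10 min RT; tyrosine-FITC cleavage read as signal loss.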
# JMJD2A Tudor inh: qHTS Assay for Inhibitors of JMJD2A-Tudor Domain. 390,000 tested, 4.4% active. AID 504339, 2011. Potency, µM (titrated, usually from 114 µM), without a hit: top-dose activity change, negative = inhibition, actives largely listed as inhibitors. AlphaScreen JMJD2A-Tudor / H3K4me3 peptide binding; further: on the % scale 0 is the no-effect control and ±100 the full control effect; nearly all actives have a fitted effect of over 50% in size
# G9a block: qHTS Assay for Inhibitors of Histone Lysine Methyltransferase G9a. Histone-lysine N-methyltransferase EHMT2 (Homo sapiens), Q96KQ7. G9a H3K9 monomethylation, AlphaScreen, 2 h. Potency, µM (series often up to 102 µM), without a hit: at the top dose activity, negative = inhibition, usual class: inhibitors. 350,000 tested, 8.8% active; further: on the % scale 0 is the no-effect control and ±100 the full control effect; nearly all actives have a fitted effect of over 75% in size
#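 Quantitative HTS format: methyltransferase activity on a biotin-tagged H3K9 peptide is measured by AlphaScreen, using a rabbit anti-monomethyl-H3K9 antibody with streptavidin donor and anti-IgG acceptor beads. Final levels are 20 nM enzyme, 500 nM peptide, 20 uM SAM; 2 h RT.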
# BAZ2B block: qHTS Assay for Inhibitors of BAZ2B; AlphaScreen BAZ2B-H3K14Ac peptide displacement; Potency, µM (series often up to 114 µM), without a hit: top-dose activity change, negative = inhibition, actives largely listed as inhibitors; 360,000 tested, 4.4% active; Bromodomain adjacent to zinc finger domain protein 2B (Homo sapiens), Q9UIF8; AID 504333, 2011; further: on the % scale 0 is the no-effect control and ±100 the full control effect; nearly all actives have a fitted effect of over 60% in size
# Target sequence (Q9UIF8 whole entry, looked up, the tested form may be a part): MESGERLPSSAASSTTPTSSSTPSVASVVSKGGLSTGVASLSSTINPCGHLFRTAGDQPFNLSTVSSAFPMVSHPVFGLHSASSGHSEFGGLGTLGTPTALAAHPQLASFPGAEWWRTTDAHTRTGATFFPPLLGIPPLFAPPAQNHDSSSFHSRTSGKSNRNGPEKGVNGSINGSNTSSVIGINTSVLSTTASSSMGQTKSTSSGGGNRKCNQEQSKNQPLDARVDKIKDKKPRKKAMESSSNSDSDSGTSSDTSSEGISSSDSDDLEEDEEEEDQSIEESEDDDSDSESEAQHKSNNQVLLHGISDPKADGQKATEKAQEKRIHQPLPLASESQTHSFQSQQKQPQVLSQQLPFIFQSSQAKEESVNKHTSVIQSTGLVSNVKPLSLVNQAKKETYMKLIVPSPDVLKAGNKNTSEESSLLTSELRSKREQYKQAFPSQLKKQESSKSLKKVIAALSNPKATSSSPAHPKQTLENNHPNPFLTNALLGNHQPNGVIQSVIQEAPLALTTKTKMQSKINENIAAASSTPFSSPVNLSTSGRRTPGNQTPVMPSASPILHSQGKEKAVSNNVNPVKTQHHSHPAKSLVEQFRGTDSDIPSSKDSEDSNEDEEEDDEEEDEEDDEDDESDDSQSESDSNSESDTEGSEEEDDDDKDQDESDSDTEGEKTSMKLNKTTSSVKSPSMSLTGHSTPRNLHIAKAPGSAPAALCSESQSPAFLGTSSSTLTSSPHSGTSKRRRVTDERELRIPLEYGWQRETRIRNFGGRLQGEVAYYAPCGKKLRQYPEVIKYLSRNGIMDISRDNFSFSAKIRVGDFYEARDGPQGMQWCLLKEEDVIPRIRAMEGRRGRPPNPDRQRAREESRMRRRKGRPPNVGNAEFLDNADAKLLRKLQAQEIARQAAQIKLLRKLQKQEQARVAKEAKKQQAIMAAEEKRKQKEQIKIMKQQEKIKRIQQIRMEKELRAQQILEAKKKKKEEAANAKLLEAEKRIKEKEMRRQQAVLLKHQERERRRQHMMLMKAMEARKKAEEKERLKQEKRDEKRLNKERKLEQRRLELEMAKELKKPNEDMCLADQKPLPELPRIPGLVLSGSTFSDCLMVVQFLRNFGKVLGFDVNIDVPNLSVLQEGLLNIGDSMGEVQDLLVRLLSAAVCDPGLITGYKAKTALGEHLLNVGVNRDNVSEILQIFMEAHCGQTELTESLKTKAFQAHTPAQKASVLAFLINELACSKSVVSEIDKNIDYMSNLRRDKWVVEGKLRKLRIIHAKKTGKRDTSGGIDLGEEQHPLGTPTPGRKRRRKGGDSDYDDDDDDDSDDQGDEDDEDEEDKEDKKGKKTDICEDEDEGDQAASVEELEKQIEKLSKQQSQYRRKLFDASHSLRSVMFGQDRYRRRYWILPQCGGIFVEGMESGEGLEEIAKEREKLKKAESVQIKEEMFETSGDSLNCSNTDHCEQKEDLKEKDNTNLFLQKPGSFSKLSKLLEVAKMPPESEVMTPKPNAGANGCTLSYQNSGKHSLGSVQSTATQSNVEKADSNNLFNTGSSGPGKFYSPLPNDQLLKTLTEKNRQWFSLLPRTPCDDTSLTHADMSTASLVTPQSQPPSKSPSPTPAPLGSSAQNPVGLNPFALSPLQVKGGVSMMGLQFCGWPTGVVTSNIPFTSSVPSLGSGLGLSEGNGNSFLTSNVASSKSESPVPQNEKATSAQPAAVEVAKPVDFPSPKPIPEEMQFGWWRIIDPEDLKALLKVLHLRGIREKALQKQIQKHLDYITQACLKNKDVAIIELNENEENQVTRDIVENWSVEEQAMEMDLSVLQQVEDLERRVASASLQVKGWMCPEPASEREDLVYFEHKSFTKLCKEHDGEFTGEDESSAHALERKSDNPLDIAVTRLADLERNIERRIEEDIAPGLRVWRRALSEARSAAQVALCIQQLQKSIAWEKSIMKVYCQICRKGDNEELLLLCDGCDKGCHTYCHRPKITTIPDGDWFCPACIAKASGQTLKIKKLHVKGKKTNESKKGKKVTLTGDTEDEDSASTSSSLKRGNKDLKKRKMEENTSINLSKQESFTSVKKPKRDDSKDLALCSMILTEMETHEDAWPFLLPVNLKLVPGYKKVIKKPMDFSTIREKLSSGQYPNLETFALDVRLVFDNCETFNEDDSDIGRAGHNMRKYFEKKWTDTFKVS
#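 Inhibition is scored as reduced AlphaScreen emission. The BAZ2B/b-H3(5-23)K14Ac complex (50 nM each) in PBS pH 7.4, 0.01% Tween-20 meets compound (up to 110 uM) for 30 min at RT before bead addition.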
# HP1b binding inh: HTS for Inhibitors of HP1-beta Chromodomain Interactions with Methylated Histone Tails; Chromobox protein homolog 1 (Homo sapiens), P83916; AlphaScreen HP1-beta / biotin-H3K9me3 peptide binding; Potency, µM (highest dose often 114 µM), for inactives: at the top dose activity change, negative = inhibition, usual class: inhibitors; 390,000 tested, 0.56% active; further: nearly all actives have a fitted effect of over 70% in size
#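 AlphaScreen: HP1-beta (50 nM) preformed 30 min with biotin-H3(1-18)K9me3 peptide (50 nM) in PBS pH 7.4, 0.01% Tween-20. Compound added for 30 min at RT, then streptavidin donor/nickel chelate acceptor beads (10 ug/mL) for 30 min.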
# Starred values were filed as active, the others as inactive; ? = inconclusive; . = not tested or not shown; [ ] = remark or other dose. The call rests on the fitted dose curve; in most records, active means well fitted curve in the direction sought with a large enough effect; inconclusive means small, poorly fitted or top-dose-only effect, or another doubt; inactive means no such curve, though single readings can be large; an effect the other way counts as inactive or inconclusive. Potency means the concentration at half of the fitted maximal effect.
SMILES,Sfp inh,TDP1 inh,JMJD2A Tudor inh,G9a block,BAZ2B block,HP1b binding inh
Cc1ccc(-n2c(CNC(=O)c3cccs3)nnc2SCC(=O)NO)cc1,9%,2%,-2%[11.4 µM],-4%,-36%,56%
CCc1[nH]nc(C(=O)N2CCCC(C(=O)c3cccc(C(F)(F)F)c3)C2)c1C (centres undefined),14%,4%,-1%,56%,-27%,45%
O=C(CCNS(=O)(=O)c1ccc(F)c(F)c1)NCCN1CCOCC1,.,-1%,-14%,.,.,28%
O=C(c1cccc(Cl)c1)N1CCN(S(=O)(=O)c2ccc(Cl)s2)CC1,.,-1%,1%,-3%[59 µM],5%,56%
CC1=C(C(=O)OCCC#N)C(c2cc3c(cc2Br)OCO3)NC(=O)N1 (centres undefined),10%,.,-14%,36%[59 µM],-5%,40%
O=C(c1ccc(-c2ccccc2)cc1)N1CCN(Cc2ccccn2)CC1,10%,1%,?,40µM*,?,13%
CCOc1cc(N2CCOCC2)c(OCC)cc1NC(=O)CSc1ncccc1C(=O)O,.,2%,-3%,.,.,14%
COc1ccc(C(=O)c2sc3nc(-c4ccccc4)ccc3c2N)cc1,-13%,2%,14%,?,11%,130%
COc1cc(NC(=O)CC2C(=O)N(c3ccccc3)C(=O)N2Cc2ccc(F)cc2)cc(OC)c1 (centres undefined),.,-3%,-12%,-23%[59 µM],0%,29%
NCCCN(Cc1ccc(Cl)c(Cl)c1)c1ccc(Br)cn1,.,.,-23%,.,.,0%
COc1ccc(NC(=O)c2ccc(Cc3ccc(C)cc3)o2)cc1,-4%,4%,0%[57.1 µM],?,4%,27%
COc1ccc(OC)c(-c2nnc3n2N=C(c2ccccc2OC)CS3)c1,?,17%,79µM*,.,.,.
CC(=O)Nc1ccc(S(=O)(=O)NCc2ccc3c(c2)cc(C)n3C)cc1,-12%,4%,?,79µM*,?,-1%
CCN(CC)C(=O)COc1ccc2c(-c3ccc(OC)cc3)cc(=O)oc2c1,-5%,79µM*,-16%,.,-5%,36%
Cc1[nH]c(C)c(S(=O)(=O)Nc2ccc(OC(F)(F)F)cc2)c1C(=O)N1CCCCC1,7%,4%,-33%,.,?,15%
Nc1ccc2c(c1)-c1ccccc1S(=O)(=O)N2,-16%,1%,?,32µM*,?,-6%
CN(c1ccccc1)S(=O)(=O)c1cccc(C(=O)NCCc2ccc(O)c(O)c2)c1,18µM*,-3%,13µM*,8.9µM*,-38%,?
COc1cnc(-c2ccccn2)nc1Oc1ccc(Cl)c2ccccc12,-6%,10%,-35%,24%,-37%,19%
CCN(Cc1ccncc1)C(=O)CC1C(=O)NCCN1Cc1ccc(F)c(F)c1 (centres undefined),79µM*,.,-10%,?,-29%,70%
CCOc1ccc2nc(NC(=O)c3cc(=O)c4cc(C)cc(C)c4o3)sc2c1,.,6%,-17%,4%[59 µM],-1%,34%
CCOC(=O)c1c(C)[nH]c(C)c1C(=O)COC(=O)C1CCCN1S(=O)(=O)c1ccccc1F (centres undefined),1%,7%,-25%,50µM*,?,-8%
Cc1ccnc(NC(=S)NC(=O)c2cncc(Br)c2)c1,9%,-5%,3%,0.63µM*,-39%,24%
COc1cc(NS(=O)(=O)c2ccc(Nc3nc(-c4cccc([N+](=O)[O-])c4)cs3)cc2)nc(OC)n1,3%,9%,?,50µM*,45µM*,?
COc1ccc(NC(=O)C2C3C=CC(C3)C2C(=O)O)cc1 (centres undefined),14%,.,-16%[11.4 µM],3%,-13%,38%
CC(=O)N1CCC(N(Cc2ccco2)C(=O)Nc2ccc(Br)cc2F)CC1,.,-2%,-3%,0%[59 µM],1%,28%
SMILES,Sfp inh,TDP1 inh,JMJD2A Tudor inh,G9a block,BAZ2B block,HP1b binding inh
O=[N+]([O-])c1cc([N+](=O)[O-])c(Oc2cccnc2Br)cc1NN1CCCCC1,2%,.,?,40µM*,?,?
Cc1ccc(CSC2=Nc3sccc3C3=NC(=O)CN23)cc1,-9%,4%,-27%,-10%[12.7 µM],4%,20%
CCN1CCN(c2ccc(N=Cc3ccc(O)cc3O)cc2)CC1,-2%,8%,?,.,32µM*,?
COC(=O)C1=C(C)N(CC(C)C)C(=O)/C1=C\c1cccs1,3%,7%,45µM*,40µM*,50µM*,16µM*
Cc1ccc(NC(=O)c2cc(N3C(=O)C=CC3=O)ccc2N2CCOCC2)cc1Cl,4µM*,1%,20µM*,1.6µM*,50µM*,?
Cc1nonc1OCCCNc1ccc([N+](=O)[O-])cc1Cl,7%,3%,-26%[57.1 µM],1.3µM*,-26%,29%
Nc1ccccc1SCc1ccccc1Cl,20µM*,6%,36%,?,15%,55%
Cc1ccc2cc(CN(Cc3cccs3)C(=O)c3ccco3)c3nnnn3c2c1C,-2%,5%,.,16%[59 µM],14%,.
CC(=O)NC(CC(=O)Oc1ccc(C)cc1Br)c1ccccc1 (centres undefined),-3%,2%,-7%,.,?,13%
COc1ccc(N2CCN(C(=O)Cc3ccc(OC)c(OC)c3)CC2)cc1,7%,.,13µM*,3%[59 µM],8%[0.457 µM],-19%
Cc1ccc(NC(=O)c2cnc3sc(N4CCOCC4)nn3c2=O)cc1N(C)C,.,-3%,-9%,-3%[59 µM],-17%,19%
Cc1c(NC(=O)C(C)Sc2ncnc3ccccc23)c(=O)n(-c2ccccc2)n1C (centres undefined),1%,2%,-1%,2%,-10%,39%
CC[n+]1c(/C=C/N(C)c2ccccc2)oc2ccc(F)cc21,50µM*,5%,79µM*,8.9µM*,-32%,-3%
COc1ccc(-c2nnc3sc(CCN4C(=O)c5ccccc5C4=O)nn23)cc1,-12%,8%,-18%,45µM*,9%,-8%
O=C(CCCOc1ccc(Br)cc1)NCCc1ccc(OC(F)F)cc1,18%,2%,15%,5%,29%,32%
Cc1ccc(-c2nnn(CC(=O)N(CC(=O)NC3CCCCC3)c3ccccc3F)n2)o1,-5%,0%,-22%,35µM*,?,30%
CC(C)c1ccc(NC2CCCN(C(=O)c3ccnc(Cl)c3)C2)cc1 (centres undefined),14%,4%,-32%,25µM*,?,24%
